Screens as filed in PubChem BioAssay.
Rows were chosen to be rich in hits. Some 6.3% of all compounds tested hit in one or more screens of this group.
tim23-1 inh = tim23-1 yeast growth inhibition. S. cerevisiae tim23-1 growth, BacTiter-Glo luminescence, 24 h. inhibition, % at 20 µM. 330,000 compounds, 1.3% hits. AID 463212;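 active means growth inhibition of the mutant yeast at or above 50%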;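 further: temperature-sensitive mutant grown at 25 °C; plate controls were DMSO-treated mutant yeast for no effect and medium wells lacking yeast for full effect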
MPTP inh = blocks calcium-induced mitochondrial swelling; isolated mouse mitochondria, Ca2+ swelling absorbance, 30 min; inhibition, % at 10 µM; 360,000 compounds, 1.4% hits;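 active means inhibition of 50% or more, scaled per plate between neutral and stimulator controls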;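 further: 0% = DMSO wells given calcium and 100% = 1 mM EGTA wells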
tim10-1 inh = growth inhibitors of tim10-1 mutant yeast; S. cerevisiae tim10-1 ts strain growth, BacTiter-Glo, 24 h; inhibition, % at 20 µM; 330,000 compounds, 2.2% hits; AID 463190;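 active means inhibition of at least 40%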;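 further: mutant grown at 25 °C; 0% = DMSO wells with yeast and 100% = wells holding no yeast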
Mdm2-MdmX inh = disrupts the human Mdm2-MdmX interaction. O15151+Q00987. SaOS-2 split-luciferase Mdm2/MdmX complementation, luminescence. inhibition, % at 8 µM. 330,000 compounds, 3% hits;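 active means inhibition of at least 50% at 8 µM in the primary screen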
Target sequence (O15151 whole entry, looked up): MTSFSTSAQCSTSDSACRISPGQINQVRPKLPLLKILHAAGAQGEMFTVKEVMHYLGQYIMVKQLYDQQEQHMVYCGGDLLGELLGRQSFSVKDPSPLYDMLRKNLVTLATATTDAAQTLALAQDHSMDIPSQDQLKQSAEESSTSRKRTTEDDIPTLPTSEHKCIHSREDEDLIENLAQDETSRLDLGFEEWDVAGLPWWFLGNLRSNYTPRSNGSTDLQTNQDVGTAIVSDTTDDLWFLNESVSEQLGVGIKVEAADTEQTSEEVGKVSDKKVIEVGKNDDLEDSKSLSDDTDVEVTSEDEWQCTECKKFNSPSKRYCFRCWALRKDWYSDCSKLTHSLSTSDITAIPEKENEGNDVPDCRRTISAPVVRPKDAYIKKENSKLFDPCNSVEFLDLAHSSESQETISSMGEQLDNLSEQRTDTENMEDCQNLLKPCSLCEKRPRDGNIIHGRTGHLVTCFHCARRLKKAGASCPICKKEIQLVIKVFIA
Target sequence (Q00987 whole entry, looked up): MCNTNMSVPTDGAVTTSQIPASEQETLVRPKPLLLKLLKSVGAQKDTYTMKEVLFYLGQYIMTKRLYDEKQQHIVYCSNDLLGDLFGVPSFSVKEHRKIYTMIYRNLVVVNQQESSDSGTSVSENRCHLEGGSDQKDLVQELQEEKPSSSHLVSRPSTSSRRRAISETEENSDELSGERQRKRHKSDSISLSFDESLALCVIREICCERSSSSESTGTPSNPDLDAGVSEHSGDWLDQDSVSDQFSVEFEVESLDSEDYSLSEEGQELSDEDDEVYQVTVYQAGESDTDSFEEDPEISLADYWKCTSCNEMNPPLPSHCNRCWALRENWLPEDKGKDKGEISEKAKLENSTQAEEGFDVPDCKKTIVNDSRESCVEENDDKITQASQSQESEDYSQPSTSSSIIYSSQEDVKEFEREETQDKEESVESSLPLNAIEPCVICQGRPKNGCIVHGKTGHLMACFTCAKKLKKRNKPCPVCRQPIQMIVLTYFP
TIM10 inh = growth inhibitors of TIM10 yeast strain. S. cerevisiae TIM10 strain growth, BacTiter-Glo luminescence, 24 h. inhibition, % at 10 µM. 330,000 compounds, 1.4% hits. AID 463195;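 active means inhibition of 40% or more at the single tested concentration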;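 further: wild-type TIM10 isogenic control strain grown at permissive 25 °C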
tim10 confirm = TIM10 yeast growth inhibition, confirmed | inhibition, % at 10 µM | 4,600 compounds, 63% hits | S. cerevisiae tim10 strain growth, BacTiter-Glo luminescence, 24 h | shares compounds with TIM10 inh;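 active means inhibition of yeast growth at or above a set limit in either of two replicates at 10 µM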;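 further: this counterscreen used the strain with wild-type TIM10; 0% = yeast with DMSO and 100% = medium wells lacking yeast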
* marks the source's active call; other numbers are inactive results; · = not tested or not shown.

SMILES | tim23-1 inh | MPTP inh | tim10-1 inh | Mdm2-MdmX inh | TIM10 inh | tim10 confirm
CC(/C=N/NC(=O)c1ccncc1)=C\c1ccccc1 | 10 | -1 | 2 | -7 | 5 | ·
CCOC(=O)c1c(C=O)c2ccccc2n1CC | 39 | 0 | 7 | 30 | -9 | ·
CSc1nc(-c2ccccc2)nn1C(=O)c1ccc(C)cc1 | 41 | 0 | 29 | 16 | 42* | 42*
c1ccc(Cc2ccc(OCCCNC3CCCC3)cc2)cc1 | -11 | · | 23 | 39 | 10 | ·
Cc1ccc2nc(N3CCN(CCO)CC3)nc(-c3ccccc3)c2c1 | 10 | 1 | 18 | -2 | 15 | ·
Cc1ccc(C(=O)O/N=C(\N)c2cccnc2)cc1[N+](=O)[O-] | 23 | 0 | 37 | -46 | 14 | ·
O=C(N=Nc1c(O)[nH]c2ccccc12)c1cccs1 | 11 | 2 | 24 | -139 | 62* | 47*
O=C(Nc1cccc(-c2csc(-c3ccccc3)n2)c1)c1cccs1 | 31 | 7 | 18 | -10 | 41* | 32*
COc1cccc(NC(=O)N(C)C[C@@H]2OCc3cn(nn3)CCCC(=O)N([C@H](C)CO)C[C@H]2C)c1 | · | 0 | · | · | · | ·
CC1Cc2ccccc2N1C(=O)C1CCCN(S(=O)(=O)c2cccc3nsnc23)C1 (stereo unspecified) | 33 | -1 | 34 | 16 | 44* | -27
CC(=O)Nc1cccc(Oc2nc(-c3ccccn3)nc3ccccc23)c1 | 28 | -1 | 36 | 10 | 45* | 33*
Cc1cc(C)n(-c2nc3ccccc3nc2N2CCC(C)CC2)n1 | 24 | 0 | 25 | -3 | 42* | 18
Cc1ccc(C23CC4CC(CC(C(=O)NC(C)C)(C4)C2)C3)cc1 | 40 | 1 | 19 | 0 | 44* | 30
CCc1cc(-c2[nH]ncc2-c2ccc(OC)cc2)c(O)cc1O | 22 | 2 | 36 | 37 | 15 | ·
Oc1c(/C=N/c2ccccn2)sc2ccccc12 | 37 | 6 | 29 | -27 | 69* | 62*
CCOC(=O)c1sc2nc(CSc3ccccc3)nc(N3CCC(C(N)=O)CC3)c2c1C | 36 | -3 | -18 | 30 | 6 | ·
O=C(NCc1nc(-c2ccc(Cl)cc2)no1)c1ccc2c(c1)OCO2 | 20 | 2 | -20 | -11 | 43* | 8
COc1cc(C(=O)N/N=C(\c2ccccc2)c2ccccn2)cc(OC)c1OC | 28 | 0 | 22 | 46 | 19 | ·
O=C(NCC(=O)N1CCN(Cc2ccc3c(c2)OCO3)CC1)c1ccccc1F | 11 | 0 | -14 | -8 | 97* | -11
COc1cccc2cc(-c3n[nH]c(=S)n3C)oc12 | 28 | 0 | 38 | -21 | 42* | 20
COCC1CCN(C(=O)c2cc(COc3ccc(-n4cncn4)cc3)on2)CC1 | 16 | 2 | 7 | -8 | 1 | ·
COc1ccc(NC(=O)c2ccc(COCC(F)(F)F)cc2)cc1OC | 5 | 0 | 7 | -8 | 6 | ·
COc1cc(C2c3cc4c(cc3OC(NCc3ccccc3)C2C)OCO4)cc(OC)c1OC (stereo unspecified) | · | 0 | · | · | · | ·
Cc1cccn2c(=O)c(C(=O)NC3CCCCC3C)c(O)nc12 (stereo unspecified) | 34 | 2 | -23 | 34 | -36 | ·
COCCNC(=O)C1CCCN(C(=O)c2ccc(SC(F)(F)F)cc2)CC1 (stereo unspecified) | · | -1 | · | · | · | ·
SMILES | tim23-1 inh | MPTP inh | tim10-1 inh | Mdm2-MdmX inh | TIM10 inh | tim10 confirm
CCCN(C)C1CN(Cc2cn(Cc3cc(C)cc(C)c3)nn2)S(=O)(=O)C1 (stereo unspecified) | · | 1 | · | · | · | ·
Cc1nn(C)c(C)c1NS(=O)(=O)c1ccc(Cl)s1 | 3 | -1 | -11 | 19 | 3 | ·
c1ccc(-c2csc(-c3ccncc3)n2)cc1 | 15 | 1 | 10 | 0 | 17 | ·
COc1ccc(-c2cn3cc(C(F)(F)F)cc(Cl)c3n2)cc1 | 31 | 10 | 29 | -299 | 52* | 37*
c1ccc(CN2CCC3CC2c2ccc(N4CCOCC4)cc23)cc1 (stereo unspecified) | · | 2 | · | · | · | ·
Cc1cccc(/C=N/n2c(C3CCCCC3)n[nH]c2=S)c1 | 33 | 1 | 30 | 7 | 40* | 49*
Cc1cc(NC(=O)CCCS(=O)(=O)c2nc(-c3cccs3)cc(C(F)(F)F)n2)no1 | 4 | -3 | 39 | -6 | 49* | 37*
COc1cccc(-c2nc(-c3ccccc3)no2)c1 | 8 | 3 | 12 | -234 | 15 | ·
O=C(c1cc(-c2cccs2)on1)N1CCN(C(c2ccccc2)c2ccccc2)CC1 | 31 | -1 | 30 | 28 | 50* | 31*
